# Source: PubChem BioAssay (NCATS)
# Results filed as inconclusive are left out. Entries that show only a call come without a potency. Active and inactive are the calls of the source. Calls come from the whole dose curve; as a rule, active = well fitted inhibition curve with a large enough effect; inconclusive = small, poorly fitted or top-dose-only effect; inactive = flat fitted curve, though single readings scatter. Residues, ends and D or L forms follow the SMILES beside them. *: point of attachment. Cbz = O=C(OCc1ccccc1)*
# Target: Phospholipid hydroperoxide glutathione peroxidase GPX4 (Homo sapiens) (UniProt P36969)
# Sequence (P36969 whole entry, looked up): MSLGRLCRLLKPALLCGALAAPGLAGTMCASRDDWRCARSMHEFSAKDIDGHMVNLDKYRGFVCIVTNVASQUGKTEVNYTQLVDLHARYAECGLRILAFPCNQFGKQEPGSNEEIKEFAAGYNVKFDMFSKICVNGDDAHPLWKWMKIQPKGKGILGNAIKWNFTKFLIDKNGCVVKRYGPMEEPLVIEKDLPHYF
# Test: Primary qHTS Assay for Inhibitors of Recombinant Selenoprotein Glutathione Peroxidase 4 (GPX4) (AID 1845192); note: nearly all actives have a fitted effect of over 65% in size
# Conditions: recombinant GPX4, GR-coupled NADPH fluorescence, 15 min; series mostly up to 50 µM
# Procedure, shortened: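 NADPH consumption followed by fluorescence at 340/450 nm, t=0 and after 15 min at room temperature. Reaction started with cumene hydroperoxide (0.5 mM final) after 30 min compound–GPX4 preincubation; final 200 nM GPX4, 100 nM GR, 1 mM GSH, 0.5 mM NADPH.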
row,SMILES,Potency
1,Nc1nc2ccc(Cl)cc2c2nc(-c3ccco3)nn12,inactive
2,C#CC(N)CCC(=O)O (stereo unspecified),inactive
3,[Li+],inactive
4,COc1ccccc1N1CCN(CCCCNC(=O)c2ccc3ccccc3c2)CC1,inactive
5,Nc1ccc(N2C(=O)c3ccccc3C2=O)c(Cl)c1,inactive
6,O=C(O)c1ccccc1Nc1cccc(OCc2ccc3ccccc3n2)c1,inactive
7,CC(C)NCC(O)COc1ccc(CC(N)=O)cc1 (stereo unspecified),inactive
8,COc1ccc(-c2cc3ncc(C)n3c(Nc3ncccc3C(N)=O)n2)cc1OC,inactive
9,CC(N)=O,inactive
10,CCOC(=O)C12CC1/C(=N/O)c1ccccc1O2 (stereo unspecified),inactive
11,CCCCCCC/C=C\CCCCCCCCC(=O)O,inactive
12,Nn1nnc2ccccc21,inactive
13,CCCCCCCCCCC/C=C\C(C)(C)/C=C\CCCC(=O)O,inactive
14,NC(=O)c1cc[n+](CC2=C(C(=O)O)N3C(=O)[C@@H](NC(=O)[C@@H](c4ccccc4)S(=O)(=O)[O-])[C@H]3SC2)cc1,inactive
15,CCCCCCCC/C=C\CCCCCCCC(=O)NCCc1ccc(O)c(O)c1,inactive
16,O[Si](CCCN1CCCCC1)(c1ccc(F)cc1)C1CCCCC1 (stereo unspecified),inactive
17,O=C1C2C=CC=CC2=NC(=S)N1CCN1CCC(=C(c2ccc(F)cc2)c2ccc(F)cc2)CC1 (stereo unspecified),inactive
18,CSC(=N)N,inactive
19,O=C(O)c1cc2cc(F)ccc2[nH]1,inactive
20,CC(C)[C@H](NC(=O)OCc1ccccc1)C(=O)N[C@H](C=O)Cc1ccccc1 (Cbz-Val-Phe-aldehyde),inactive
21,N[C@H](C(=O)O)c1cc(O)cc(O)c1,inactive
